Compound activity (PubChem BioAssay)
A selection: hits, their analogues and other compounds. The true share with any hit is near 4.6%.
DAX1 inh-1: DAX1 (NR0B1) inhibitors on StAR promoter, primary screen, cell-based, luminescence, SF-1 (NR5A1), full-length DAX-1; HEK293T StAR-luciferase reporter, SF-1/DAX-1 repression relief; inhibition, % at 6.8 µM; 370,000 tested, 1.1% active; AID 652010, 2013;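 active means inhibition above the mean over all tested compounds plus 3 SD, cut at about 3.6% in these data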;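 further: 0% = DAX-1 cells with DMSO and 100% = cells lacking DAX-1 with DMSO; higher inhibition means more luminescence from relief of DAX-1 repression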
ssDAF-12 act: S. stercoralis DAF-12 nuclear receptor activators, primary screen, cell-based, luminescence, HEK293, GRIP1 co-expression, lit1-tk-luc. AID 652126, 2013. 370,000 tested, 1% active. Nuclear hormone receptor DAF-12 (Strongyloides stercoralis). HEK293 ssDAF-12/GRIP1 lit1-tk-luc reporter; % of 3 µM dafachronic acid response. activation, % at 6.8 µM;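 active means activation above the mean over all tested compounds plus 3 SD, cut at about 0.9% in these data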;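 further: 0% = DMSO-only wells and 100% = 3 µM delta7-dafachronic acid wells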
hgDAF-12 ag: H. glycines DAF-12 receptor agonists, primary screen, cell-based, luminescence, HEK293, GAL4 fusion, UAS-luciferase; activation, % at 6.8 µM; HEK293 GAL4-hgDAF12 UAS-luciferase reporter, agonist luminescence; normalized to butyrate control; AID 687014, 2013; 370,000 tested, 1.8% active;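 active means activation above a cutoff set at the mean of all screened compounds plus 3 SD, cut at about 10% in these data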;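 further: 0% = DMSO wells and 100% = sodium butyrate wells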
hcDAF-12 act: H. contortus DAF-12 nuclear receptor activators, primary screen, cell-based, luminescence, HEK293, lit1-tk-luc reporter; HEK293 hcDAF-12 lit1-tk-luc reporter; 0% DMSO, 100% Δ7-dafachronic acid; activation, % at 6.8 µM; 370,000 tested, 1.4% active; AID 652067, 2013;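 active means activation above the mean of all tested compounds plus 3 SD, cut at about 5.5% in these data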;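 further: 100% = response to 3 µM Δ7-dafachronic acid high control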
DAX1 inh-2: DAX1 (NR0B1) inhibitors, primary screen, cell-based, HEK293, Gal4-DAX1, luciferase luminescence. inhibition, % at 6.75 µM. Nuclear receptor subfamily 0 group B member 1 (Homo sapiens), P51843. 340,000 tested, 0.99% active. HEK293 Gal4-DAX1 luciferase reporter;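 active means inhibition above the mean over all tested compounds plus 3 SD, cut at about 4.2% in these data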;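 further: 0% = DAX1-transfected cells with DMSO and 100% = empty-vector control cells with DMSO; inhibition shows as a rise in luminescence from relieved DAX1 repression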
Target sequence (P51843 207-470 limits assumed): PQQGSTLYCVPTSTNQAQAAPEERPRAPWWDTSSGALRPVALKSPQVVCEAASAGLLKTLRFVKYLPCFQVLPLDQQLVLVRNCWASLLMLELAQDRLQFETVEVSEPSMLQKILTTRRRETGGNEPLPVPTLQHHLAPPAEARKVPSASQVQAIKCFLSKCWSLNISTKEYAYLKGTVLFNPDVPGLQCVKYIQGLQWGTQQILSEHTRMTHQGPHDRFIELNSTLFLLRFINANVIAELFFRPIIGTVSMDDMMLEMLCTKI
Wee1 degr inh: Wee1 degradation inhibitors, primary screen, cell-based, HeLa, Wee1K328M-luciferase, luminescence. Wee1-like protein kinase (Homo sapiens), P30291. HeLa Luc-Wee1K328M stability; 100% = proteasome inhibitor MG132 effect. reporter increase, % at 5 µM. 220,000 tested, 1.2% active;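 active means activation above the mean of all tested compounds plus 3 SD, set per screening run, cut at about 8.8% in these data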;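 further: cells exposed to compound for 20 h before luminescence read; 0% = DMSO alone and 100% = MG132 at 30 µM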
Starred values were filed as active, the others as inactive; . = not tested or not shown.

SMILES | DAX1 inh-1 | ssDAF-12 act | hgDAF-12 ag | hcDAF-12 act | DAX1 inh-2 | Wee1 degr inh
CCCC(=O)N/C(N)=N/c1nc2ccccc2o1 | 1 | 0 | 10 | 5 | 2 | 6
COc1cccc2sc(Nc3nnc(-c4cccs4)o3)nc12 | 0 | 0 | 6 | 4 | -1 | 0
CCN1CCN(CCC(=O)Nc2ccccc2OC)CC1 | 0 | -1 | 0 | -2 | 2 | -1
O=C(Nc1ccc(-c2nc3ccccc3o2)cc1)c1ccc2c(c1)OCO2 | 0 | -1 | -3 | 0 | 0 | -3
O=C(C1CCN(Cc2ccc(OCc3ccccc3)cc2)CC1)N1CCCC1 | -1 | -1 | 2 | 0 | -1 | -2
CCN(CC)C(=O)Nc1cnc2ccccc2c1 | 1 | 0 | 2 | 3 | 0 | -2
CCOC(=O)Cc1c(-c2cccc(Cl)c2)nc2c3ccccc3ccn12 | -1 | -1 | 9 | 2 | . | .
CCN(CC)CCOC(=O)c1ccc(NC(=O)CCCN2C(=O)/C(=C\c3cccs3)SC2=S)cc1 | 6.8* | 0 | -3 | -1 | 1 | .
CCOc1ccc(C(=O)NC2C(=O)N3C(C(=O)O)=C(COC(C)=O)CSC23)cc1OCC (centres undefined) | 4.4* | -1 | 1 | 0 | -1 | .
O=C(CCc1ccccc1)Nc1ccc(S(=O)(=O)Nc2nccs2)cc1 | 0 | 0 | 2 | 6.3* | -1 | .
CC(C)(C)n1ncc2c(=O)n(CC(=O)Nc3ccc(Cl)cc3)cnc21 | 0 | -1 | 0 | -2 | 0 | 2
COCCCN1C(=O)[C@H](CC(=O)NCc2ccc(OC)c(OC)c2)[C@]2(C(=O)OC)CCCCC=C12 | 0 | -1 | 0 | 4 | . | .
CC(=O)c1cccc(NC(=O)Nc2nc(C)cc(C)n2)c1 | 2 | 0 | -1 | 0 | 4.7* | .
Cc1cc(C(=O)COC(=O)c2ccc(O)cc2)c(C)n1-c1ccccc1F | 0 | -2 | 0 | 0 | 1 | -1
Cn1c(SCCc2ccccc2)nnc1-c1ccco1 | 2 | 0 | 13* | 5 | . | .
O=C(O)c1cccc(N/N=C/c2cccnc2)c1 | 2 | 2.3* | 6 | 2 | -3 | -1
Cc1cc2c(cc1C)CN(c1ccccc1)C2 | 2 | 0 | 12* | 5 | 3 | 1
CCOc1ccc(CCN2C(=S)N([C@@H](CC(C)C)CN3CCCC3CN3C(=S)NC[C@@H]3CC(C)C)C[C@@H]2CC(C)C)cc1 (some centres undefined) | 4.4* | -1 | 0 | 0 | 1 | .
COc1ccc(CC(=O)Nc2nnc(C(C)(C)C)s2)cc1OC | 0 | -2 | 1 | -2 | -1 | 2
CCCCOC(=O)/C=C\C(=O)OCCCC | 1 | -1 | -1 | -1 | 6.9* | .
CC(Oc1ccc2c3c(c(=O)oc2c1)CCC3)C(=O)NCC1CCC(C(=O)O)CC1 (centres undefined) | 1 | 0 | -1 | 0 | 4.7* | .
O=C(CSC1CC(=O)N(CCc2ccccc2)C1=O)Nc1ccc(Br)cc1 (centres undefined) | 0 | 0 | 0 | 5.8* | 1 | -1
N/C(=N\OC(=O)Cc1ccc(Cl)cc1)c1ccncc1 | -1 | -2 | 6 | -1 | 0 | 8.9*
COc1ccc(C(CNC(=O)c2ccc(S(=O)(=O)Nc3ccccc3OC)cc2)N2CCCC2)cc1 (centres undefined) | 4.2* | -1 | 2 | 1 | 1 | .
O=C(CCCc1ccccn1)c1ccc(-c2ccccc2)cc1 | 1 | 0.9* | 6 | 2 | 2 | .
SMILES | DAX1 inh-1 | ssDAF-12 act | hgDAF-12 ag | hcDAF-12 act | DAX1 inh-2 | Wee1 degr inh
O=C1CNC(=O)c2cc(Cl)ccc2N1 | -1 | -1 | 2 | 0 | 1 | .
CN(C)CCCNC(=O)CC1C[C@H](C(=O)N2CCCCC2)[C@@]2(CCc3ccccc3)c3[nH]c4ccccc4c3CCN2C1=O (some centres undefined) | 3.9* | -1 | 1 | 1 | 0 | .
CCOc1ccc(CCN2CN(CC)CNC2=S)cc1OCC | 0 | 0 | -1 | -2 | 4.9* | -1
Cc1ccc(NC(=O)CSCC(=O)N(CCC(C)C)c2c(N)n(Cc3ccccc3)c(=O)[nH]c2=O)cc1 | 2 | 0 | -1 | 3 | 2 | .
Cc1cnc(NC(=O)CCc2ccccc2)s1 | -1 | -1 | 6 | -1 | -2 | .
COc1ccc(CNC(=O)Cc2ccc(NC(=O)C3=C(C)OCCS3)cc2)cc1 | -2 | 0 | 11* | 2 | 0 | .
CCOCCCNC(=O)/C(C#N)=C/c1cc(C)c(O)c(C)c1 | 0 | -2 | 1 | -2 | 0 | 8.9*
CCOC(=O)c1csc(NC(=O)C2CCCN(S(=O)(=O)c3cc(OC)ccc3OC)C2)n1 (centres undefined) | -2 | -1 | -2 | -4 | . | .
CC(=O)c1cccc(NC(=O)c2cccc3c(-c4cccnc4)coc23)c1 | -5 | -2 | -5 | -3 | . | .
OC(c1ccccc1)(c1ccccc1)C1CCN(C(=S)NCCc2ccccc2)CC1 | -1 | -1 | 0 | -2 | . | 0
CS(=O)(=O)c1ccc(Cl)c(NC(=O)Cc2c(F)cccc2Cl)c1 | 0 | 0 | -2 | 5.6* | -1 | -2
CCNC(=O)C1(C)CCN(C(=O)c2cccnc2SC)C1 (centres undefined) | 0 | -1 | 2 | -1 | . | .
CCN(CC)S(=O)(=O)c1ccc2c(c1)c(=O)c(C(=O)NCCCN(C)c1ccccc1)cn2C | 1 | -2 | 1 | -2 | 1 | -2
CCc1ccccc1N=Nc1c(N)[nH]n(-c2ccccc2)c1=O | 2 | -1 | 11* | 1 | . | .
COC(=O)c1sccc1NC(=O)CSc1ccccc1N | 0 | -1 | -1 | 0 | 4.8* | -1
CCOC(=O)C1CCN(C(=O)c2cc(COc3ccc(F)cc3F)on2)CC1 | 3 | 1 | 12* | 2 | 2 | .
O=C(CSc1nnc(-c2ccccn2)n1Cc1ccco1)Nc1ccc(Oc2ccccc2)cc1 | 0 | -2 | 0 | -1 | . | .
CCOC(=O)c1sc2nc3c(cc2c1N)C(=O)CC(C)(C)C3 | 1 | -1 | 1 | -2 | 4.4* | -1
CC1CCCN(S(=O)(=O)c2ccc(CN3C(=O)c4cccnc4C3=O)cc2)C1 (centres undefined) | 3.8* | -1 | -2 | -1 | 2 | .
O=C(NC1CCCCC1)C(C1CC1)n1c(=O)c(-c2ccco2)nc2ccccc21 (centres undefined) | 0 | 1.9* | -3 | 0 | . | .
